Screening data (PubChem BioAssay)
MCF10A rerep: A quantitative high throughput screen for small molecules that induce DNA re-replication in MCF 10a normal breast cells | MCF 10A DNA re-replication, Hoechst nuclear intensity, 48 h | Potency, µM (highest dose often 46.1 µM), for the others: at the top dose activity, positive = re-replication, actives largely listed as activators | 350,000 compounds, 2.9% hits | AID 624296, 2012; further: % of control where 0% means no effect; nearly all actives have a fitted effect of over 50% in size
KB-V1 MDR tox: qHTS assay for MDR1-selective chemotherapeutics: Primary screen using the drug-selected MDR subline cells KB-V1; KB-V1 MDR cells viability, CellTiter-Glo, 72 h; Potency, µM (top dose mostly 46.1 µM), actives largely listed as cytotoxic; AID 1347076, 2019; 400,000 compounds, 3.4% hits; further: on the % scale 0 is the no-effect control and ±100 the full control effect; nearly all actives have a fitted effect of over 60% in size
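Readout: CellTiter-Glo luminescence, 10 min after addition. Cells: KB-V1 MDR subline, 72 h at 37 degrees C with compound. Analysis: corrected, normalized data fitted to concentration-effect curves.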
HT1080NT lethal: qHTS for induction of synthetic lethality in tumor cells producing 2HG: qHTS for the HT-1080-NT fibrosarcoma cell line. HT-1080-NT fibrosarcoma viability, CellTiter-Glo ATP luminescence, 48 h. Potency, µM (titrated, usually from 46.1 µM), for inactives: at the top dose activity, negative = less viability, hits mostly cytotoxic. 360,000 compounds, 1.6% hits;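 further: NT is the 2HG producing partner of a matched IDH1 knockdown line; 0% = DMSO-treated cells and -100% = media-only wells without cells; nearly all actives have a fitted effect of over 55% in size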
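Read-out is CellTiter-Glo luminescence after 10 minutes at room temperature, following 48 hours' compound treatment of HT-1080-NT cells (750 cells/well, RPMI, 5% FBS, 37 degrees C).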
KB-3-1 tox: qHTS assay for MDR1-selective chemotherapeutics: Primary screen using the parental adenocarcinoma cell KB-3-1. KB-3-1 viability, CellTiter-Glo ATP luminescence, 72 h. Potency, µM (series often up to 46.1 µM), hits mostly cytotoxic. 400,000 compounds, 1.4% hits; further: on the % scale 0 is the no-effect control and ±100 the full control effect; nearly all actives have a fitted effect of over 60% in size
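Cytotoxicity measured as CellTiter-Glo luminescence after 72 h at 37 C. Compound titrations were pinned onto drug-naive KB-3-1 parental adenocarcinoma cells grown in DMEM with 10% FBS, and normalized data fitted to concentration-response curves.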
HT1080 IDH1KD tx: qHTS for induction of synthetic lethality in tumor cells producing 2HG: qHTS for the HT-1080-IDH1KD cell line; HT-1080 IDH1 knockdown viability, ATP luminescence, 48 h; Potency, µM (titrated, usually from 46.1 µM), for the others: at the highest dose activity, negative = toxicity, most hits filed as cytotoxic; 360,000 compounds, 2% hits;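 further: 0% = DMSO wells and -100% = cell-free medium wells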
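Viability of IDH1-knockdown HT-1080 fibrosarcoma cells was assessed by CellTiter-Glo after 48 h at 37 °C with titrated compound; concentration-effect curves were classified by fit quality and response size.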
SW480 rerep: A quantitative high throughput screen for small molecules that induce DNA re-replication in SW480 colon adenocarcinoma cells. SW480 DNA re-replication, Hoechst DNA content imaging, 48 h. Potency, µM (highest dose often 46.1 µM), for the others: at the top dose re-replication activation, most hits filed as activators. 340,000 compounds, 1.8% hits. AID 624297, 2012; further: % of control where 0% means no effect; nearly all actives have a fitted effect of over 55% in size
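Readout is total intensity of Hoechst-stained nuclei, excited at 405 nm and collected at 500-530 nm. Compound treatment lasted 48 hr at 37 C in 5% CO2 before staining.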
* hit, by the source's call; i = inactive; ? = inconclusive; . = not tested or not shown; [ ] = another dose, or the depositor's remark. Sampled rows, rich in hits. Any-hit rate of the full collection: about 8%. The call rests on the fitted dose curve; in most records, active means well fitted curve in the direction sought with a large enough effect; inconclusive means small, poorly fitted or top-dose-only effect, or another doubt; inactive means no such curve, though single readings can be large; an effect the other way counts as inactive or inconclusive. Potency means the concentration at half of the fitted maximal effect.

SMILES	MCF10A rerep	KB-V1 MDR tox	HT1080NT lethal	KB-3-1 tox	HT1080 IDH1KD tx	SW480 rerep
CC[C@@H](O)C[C@H]1CCC[C@@]2(C[C@@H]3OC(=O)/C=C/[C@@](C)(O)[C@@H](O)[C@H](C)[C@@H](O)[C@H](OC4CCC(N(C)C)C(C)O4)[C@@H](O)[C@](C)(O)CCCCC/C=C/[C@@H]4CC(C)(C)O[C@@]4(O)C[C@H](O2)[C@H]3C)O1 (some centres not stated)	?	0.073µM*	-9%	0.16µM*	?	?
CN1C(=O)N(C)C(=O)C2(Cc3c(nc4ccccn4c3=O)N3CCc4ccccc4C32)C1=O (configuration not stated)	1%	i	8%	i	9%	0%
O=C1NCN(c2ccccc2)C12CCN(C(CCc1ccccc1)c1nnnn1C1CCCCC1)CC2 (configuration not stated)	.	?	?	?	26µM*	.
O=C(N/N=C/c1ccccc1OC(=O)N1CCOCC1)c1cccs1	4%	i	-15%	i	?	?
O=Cc1cn(Cc2ccccc2F)c2ccccc12	20%	i	-6%	i	-17%	?
CCCCNC(=O)c1c(N)n(Cc2ccc3c(c2)OCO3)c2nc3ccccc3nc12	6%	i	-2%	i	2%	9%
CC(=O)OC1C(O)C(C)OC(OC2C(OC(=O)C3CCC4C(C3)OC3(CC(OC(=O)/C=C/c5ccccc5)C(C)CO3)C43CO3)OC(C)C(O)C2OC(C)=O)C1O (configuration not stated)	?	?	0.13µM*	0.18µM*	0.065µM*	0.21µM*
CCOC(=O)C/C(C)=N/NC(=O)COc1ccccc1C	?	i	10%	i	9%	1%
O=P(O)(O)COc1ccccc1O	?	i	2%	i	2%	4.6µM*
C=C1C(O)(c2ccccc2)C2CC[N+]1(C)CC2 (configuration not stated)	?	i	14%	i	2%	1.2µM*
CC(=O)c1ccc2c(c1)C1C(Cl)C(Sc3ccccc3[N+](=O)[O-])CC1C(C(=O)O)N2 (configuration not stated)	-44%	10µM*	5%	i	5%	1%
C=C(C=O)CC1CC(O)[C@]2(C)OC3CC4OC5C[C@]6(C)O[C@]7(C)CCC8OC9C[C@]%10(C)OC%11C(C)=CC(=O)OC%11CC%10OC9C[C@@H](C)C8OC7CC6O[C@]5(C)CC5OC5C4OC3CC2O1 (some centres not stated)	4.6µM*	i	?	12µM*	.	5.8µM*
Cc1cccc(N2CCN(C(=O)c3ccc(CNc4c(N5CCC(C)CC5)c(=O)c4=O)cc3)CC2)c1C	-9%	i	-1%	i	-2%	5%
CC(C)(C)c1cc([N+](=O)[O-])cc(C(C)(C)C)c1O	13%	i	?	12µM*	?	-13%
CC(C)(C)c1nc(N2CCN(C(=O)c3ccco3)CC2)c2nnn(Cc3ccccc3Cl)c2n1	18µM*	12µM*	-1%	i	-2%	10%
CCCNC(=O)c1c(N)n(CC2CCCO2)c2nc3ccccc3nc12 (configuration not stated)	18µM*	?	-16%	i	-22%	16µM*
CCCCOCCCn1c(N)c(C(=O)OCCOC)c2nc3ccccc3nc21	0%	i	2%	i	6%	?
CC(=NCc1ccc2c(c1)OCO2)c1c(O)n(C)c(=O)n(C)c1=O	?	21µM*	2.5µM*	8.2µM*	-26%	-4%
